# Measurements reported in PubChem BioAssay AID540345 (The Scripps Research Institute Molecular Screening Center, 2011).
# Unmarked numbers belong to inactive results. No rule for the calls is given here.
# System: Imidazoline I2
# Experiment: off-target binding and CYP inhibition panel, profiling panel, selectivity assay for GPR7 antagonist project, biochemical, Ricerca HitProfilingScreen, CYP450, set 2 (AID 540345)
# Settings: Ricerca radioligand binding/CYP panel, central, at 10 µM, active compounds read high
structure (smiles),measurement,value
COc1ccc(Oc2c(Cl)cnn(C3c4ccccc4-c4ccccc43)c2=O)cc1,inhibition,12%
